From PubChem BioAssay
Sampled rows, rich in hits. Any-hit rate of the full collection: about 10%.
BAZ2B inh – BAZ2B (human) inhibition | Q9UIF8 | AID 504333 | AlphaScreen BAZ2B-H3K14Ac peptide displacement | 4.4% of 360,000 active | Potency, µM (titrated, usually from 114 µM), for the others: top-dose activity change, negative = inhibition, most hits filed as inhibitors; also: % is scaled to controls: 0 for no effect and ±100 for the full control effect; nearly all actives have a fitted effect of over 60% in size
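Compounds, titrated to a top concentration of 110 uM, were incubated 30 min at room temperature with preformed BAZ2B/acetyl-K14 H3 peptide complex (50 nM each). Proximity signal was measured by AlphaScreen after 20 min with beads.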
GLS inh – blocks human kidney-isoform glutaminase activity; Potency, µM (doses to about 45.5 µM), for the others: at the top dose activity change, negative = inhibition, actives largely listed as inhibitors; O94925; GLS enzymatic activity, qHTS titration; 0.21% of 410,000 active; AID 624170; also: % is scaled to controls: 0 for no effect and ±100 for the full control effect
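Read-out is an Amplex red fluorescence increase coupled through glutamate oxidase and HRP, measured before and after 30 min room-temperature incubation. hKGA is in 45 mM KH2PO4 (pH 8.2) with 0.02% Tween-20; glutamine added as 1mM solution.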
HP1b chromo inh – inhibitors of HP1-beta chromodomain binding to methylated histone tails; AlphaScreen HP1-beta / biotin-H3K9me3 peptide binding; Potency, µM (doses to about 114 µM), without a hit: at the highest dose activity change, negative = inhibition, usual class: inhibitors; 0.56% of 390,000 active; AID 540317; also: nearly all actives have a fitted effect of over 70% in size
Target sequence (P83916 whole entry, looked up): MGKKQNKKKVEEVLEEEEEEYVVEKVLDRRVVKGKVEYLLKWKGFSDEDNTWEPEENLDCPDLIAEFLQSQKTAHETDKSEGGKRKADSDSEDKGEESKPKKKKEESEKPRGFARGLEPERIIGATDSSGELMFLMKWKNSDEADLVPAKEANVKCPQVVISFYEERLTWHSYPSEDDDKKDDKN
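AlphaScreen: HP1-beta (50 nM) preformed 30 min with biotin-H3(1-18)K9me3 peptide (50 nM) in PBS pH 7.4, 0.01% Tween-20. Compound added for 30 min at RT, then streptavidin donor/nickel chelate acceptor beads (10 ug/mL) for 30 min.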
JMJD2A Tudor – JMJD2A Tudor domain (human) inhibition. AlphaScreen JMJD2A-Tudor / H3K4me3 peptide binding. Potency, µM (doses to about 114 µM), for the others: at the top dose activity change, negative = inhibition, actives largely listed as inhibitors. 4.4% of 390,000 active; also: % is scaled to controls: 0 for no effect and ±100 for the full control effect; nearly all actives have a fitted effect of over 50% in size
G9a block – inhibitors of human histone lysine methyltransferase G9a | G9a H3K9 monomethylation, AlphaScreen, 2 h | Potency, µM (doses to about 102 µM), for inactives: at the top dose activity, negative = inhibition, most hits filed as inhibitors | 8.8% of 350,000 active; also: % is scaled to controls: 0 for no effect and ±100 for the full control effect; nearly all actives have a fitted effect of over 75% in size
Target sequence (Q96KQ7 913-1193 limits assumed): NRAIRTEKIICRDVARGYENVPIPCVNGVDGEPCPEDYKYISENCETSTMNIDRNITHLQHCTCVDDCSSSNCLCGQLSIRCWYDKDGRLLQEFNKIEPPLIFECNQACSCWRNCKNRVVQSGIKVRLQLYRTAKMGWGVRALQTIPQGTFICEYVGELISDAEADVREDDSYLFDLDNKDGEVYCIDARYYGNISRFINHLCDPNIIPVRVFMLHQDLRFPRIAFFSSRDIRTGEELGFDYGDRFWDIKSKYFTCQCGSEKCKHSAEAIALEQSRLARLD
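Readings reflect AlphaScreen signal from monomethyl-H3K9 antibody detection. HMT at 20 nM; substrate b-H3K9 500 nM; cofactor SAM 20 uM; 2 h RT reaction; compounds tested as titrations in qHTS with 15 min preincubation.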
* hit, by the source's call; [ ] = another dose, or the depositor's remark. Calls follow the shape of the dose curve; as a rule, active = well fitted curve in the direction sought with a large enough effect; inconclusive = small, poorly fitted or top-dose-only effect, or another doubt; inactive = no such curve, though single readings can be large; an effect the other way counts as inactive or inconclusive. Potency is read from the fitted curve at half-maximal effect.

How did O=C1CS(=O)(=O)C2(C(=O)Nc3ccccc32)N1c1cccc(Cl)c1 (stereo unspecified) do in these assays?
BAZ2B inh: 1%[57.1 µM]; GLS inh: 1%; HP1b chromo inh: 21%; JMJD2A Tudor: -1%; G9a block: 22µM*

Results for CCN(CC)CCOc1cc2c(nn1)Oc1ccccc1N2C ?
BAZ2B inh: inconclusive; GLS inh: 8%; HP1b chromo inh: 7%; JMJD2A Tudor: inconclusive; G9a block: 50µM*

What do the screens show for `O=C(CN(c1cccc([N+](=O)[O-])c1)S(=O)(=O)c1ccccc1)N1CCCCC1`?
BAZ2B inh: -1%; GLS inh: 30%; HP1b chromo inh: 10%; JMJD2A Tudor: -3%; G9a block: 6%

How did CC1(C)C(C=C(Cl)Cl)C1C(=O)Nc1ccc([N+](=O)[O-])cc1 (stereo unspecified) do in these assays?
BAZ2B inh: inconclusive; GLS inh: 0%; HP1b chromo inh: -1%; JMJD2A Tudor: -32%; G9a block: 3%[59 µM]

Results for COc1ccccc1OCc1nc(C#N)c(N2CCCC2)o1 ?
BAZ2B inh: -35%; GLS inh: -5%; HP1b chromo inh: -4%; JMJD2A Tudor: -21%; G9a block: 5%

What do the screens show for `Cc1ccc(CN(Cc2ccco2)C(=S)NCC(=O)NCc2cccnc2)cc1`?
BAZ2B inh: inconclusive; GLS inh: -17%; HP1b chromo inh: inconclusive; JMJD2A Tudor: -32%; G9a block: 13µM*

How did COc1ccc(CNc2nc(N)nc3nc[nH]c23)cc1 do in these assays?
HP1b chromo inh: 21%; JMJD2A Tudor: -9%

How did CS(=O)(=O)c1nc(-c2ccccc2)c(-c2ccccc2)[nH]1 do in these assays?
BAZ2B inh: inconclusive; GLS inh: 8%; HP1b chromo inh: 3%; JMJD2A Tudor: -6%; G9a block: 45µM*

What do the screens show for `Cc1cc(S(=O)(=O)N(Cc2ccccc2)Cc2ccc(N(C)C)cc2)ccc1-n1cnnn1`?
BAZ2B inh: -33%; GLS inh: 15%; HP1b chromo inh: -23%; JMJD2A Tudor: 40µM*; G9a block: 8.9µM*

What do the screens show for `CCOC(=O)CC1C(=O)NCCN1C(=O)c1cc2c(=O)n3ccccc3nc2s1` (stereo unspecified)?
BAZ2B inh: 5%; G9a block: 89µM*

How did CC1CN(C(=O)N2c3ccccc3Sc3ccccc32)CC(C)O1 (stereo unspecified) do in these assays?
BAZ2B inh: 89µM*; GLS inh: -4%; HP1b chromo inh: 16%; JMJD2A Tudor: -13%; G9a block: -42%[59 µM]

How did CN1CCC2(CC1)CCN(C(=O)c1cccc(F)c1)CC2 do in these assays?
G9a block: 2%[12.7 µM]

Results for O=S1(=O)N=C(Oc2ccccc2Cl)c2ccccc21 ?
JMJD2A Tudor: 112µM*

How did CCN(CC)CCN(C(=O)CN1C(=O)c2ccccc2C1=O)c1nc2cc3c(cc2s1)OCO3 do in these assays?
BAZ2B inh: inconclusive; GLS inh: 19%; HP1b chromo inh: -1%; JMJD2A Tudor: inconclusive; G9a block: inconclusive

Results for CCn1c(-c2ccccc2SC)n[nH]c1=S ?
BAZ2B inh: -15%; GLS inh: 2%; HP1b chromo inh: 7%; JMJD2A Tudor: inconclusive; G9a block: 14µM*

How did O=C(NC(Cc1ccccc1)C(=O)NC(Cc1ccccc1)C(=O)O)c1ccccc1 (stereo unspecified) do in these assays?
BAZ2B inh: inconclusive; GLS inh: 2%; HP1b chromo inh: 12%; JMJD2A Tudor: -5%[57.1 µM]; G9a block: 28µM*

Results for CC(=O)N1CN(CCCn2ccnc2)Cc2c1sc1c2CCCC1 ?
BAZ2B inh: inconclusive; GLS inh: 0%; HP1b chromo inh: 40%; JMJD2A Tudor: -20%[11.4 µM]; G9a block: -8%[2.33 µM]

How did CCN1CCN(C(=S)c2ccc(SC)cc2)CC1 do in these assays?
BAZ2B inh: 3%; GLS inh: 1%; HP1b chromo inh: inconclusive; JMJD2A Tudor: -17%; G9a block: 40µM*

How did CCN(CC)S(=O)(=O)c1cc(NC(=O)CN2C(=O)NC3(CCCc4ccccc43)C2=O)ccc1C (stereo unspecified) do in these assays?
BAZ2B inh: -6%; GLS inh: -3%; HP1b chromo inh: 4%; JMJD2A Tudor: -22%; G9a block: 50µM*

How did COc1cccc(C(=O)NCCN2CCC(n3c(=O)[nH]c4ccccc43)CC2)c1 do in these assays?
GLS inh: 3%

What do the screens show for `COCCNc1nc(-c2ccc(Cl)cc2C)c2sccc2n1`?
GLS inh: 3%

Results for COc1ccc(Nc2ncnc3c2nc2n3CCCCC2)cc1 ?
BAZ2B inh: -3%; GLS inh: 8%; HP1b chromo inh: 42%; JMJD2A Tudor: -11%; G9a block: -22%[59 µM]

Results for CN(CC(=O)Nc1ccc(N2CCOCC2)cc1)CC(=O)Nc1ccc(Cl)cc1[N+](=O)[O-] ?
BAZ2B inh: 56µM*; GLS inh: -10%; HP1b chromo inh: inconclusive; JMJD2A Tudor: inconclusive; G9a block: 56µM*

Results for C(/C=C/c1ccccc1)=N/N1CCN(c2ccccc2)CC1 ?
BAZ2B inh: -7%; GLS inh: 3%; HP1b chromo inh: -5%; JMJD2A Tudor: -24%; G9a block: inconclusive

How did O=C1/C(=C/Nc2ccc3c(c2)OCO3)CCc2ccccc21 do in these assays?
BAZ2B inh: -38%; GLS inh: 21%; HP1b chromo inh: inconclusive; JMJD2A Tudor: -42%; G9a block: 1.8µM*

Results for COC(=O)c1ccc(CCc2cc(O)c(Br)cc2O)cc1 ?
GLS inh: inconclusive; HP1b chromo inh: inconclusive; JMJD2A Tudor: 2.8µM*

What do the screens show for `COc1ccc(CN2CCNC(=O)C2CC(=O)NC2CCOCC2)cc1C` (stereo unspecified)?
BAZ2B inh: -22%; GLS inh: -1%; HP1b chromo inh: 45%; JMJD2A Tudor: -16%; G9a block: 40µM*

What do the screens show for `Cc1ccccc1-c1nccc(NCCN2CCOCC2)n1`?
G9a block: 1%[0.501 µM]

What do the screens show for `CC1CCCCN1S(=O)(=O)c1ccc([N+](=O)[O-])cc1` (stereo unspecified)?
BAZ2B inh: -3%; GLS inh: 9%; HP1b chromo inh: 9%; JMJD2A Tudor: -18%

What do the screens show for `COc1ccccc1-c1nnc(SC(C)C(=O)O)n1-c1ccccc1` (stereo unspecified)?
BAZ2B inh: -28%; GLS inh: 6%; HP1b chromo inh: 21%; JMJD2A Tudor: -12%
